The results in this text go back to PubChem BioAssay (NCI).

Among the test systems are HCT-15 colon; HT29 colon; SNB-75 CNS; SNB-19 CNS; U251 CNS; PC-3 prostate; SK-MEL-5 melanoma; UACC-62 melanoma; LOX IMVI melanoma; SK-MEL-28 melanoma; SK-MEL-2 melanoma; EKVX NSCLC; SN12C renal; UO-31 renal; TK-10 renal; ACHN renal; CAKI-1 renal; A498 renal; CCRF-CEM leukemia; MOLT-4 leukemia.
Common to all, as to experiment: NCI-60 one-dose screen, 48 h (100 = growth as untreated, 0 = no growth, -100 = all killed)
Conditions in all cases: 10 µM unless noted

The panel holds about 83,000 compounds, 20% with a hit somewhere; the sample as a whole holds those more often.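 Testing used 96-well plates and a 48-hour single-concentration exposure. Example: -40 means 40% of the starting cells died.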 Unmarked numbers belong to inactive results. Calls of active or inactive are those of the source. The calls were made as follows: active = growth percent below 10; inactive = the rest.

In the case of `Brc1ccc2[nH]cc(-c3cncn3CCc3ccccc3)c2c1`, the growth in the experiment on HCT-15 colon is 52.8%; in the experiment with HT29 colon, 65.6%; with SNB-75 CNS, 36.7%; in the experiment on SNB-19 CNS it was 65.6%; with U251 CNS, 55.7%; in the experiment with PC-3 prostate, 53.9%. Further, the growth in the experiment with SK-MEL-5 melanoma is 10.4%; in the experiment with UACC-62 melanoma it was 52.9%; in the experiment on LOX IMVI melanoma, 64.1%; with SK-MEL-28 melanoma it was 69.6%; in the experiment on SK-MEL-2 melanoma, 55.8%; in the experiment on EKVX NSCLC, 36.6%. Also, the growth in the experiment with SN12C renal was 59.1%; in the experiment on UO-31 renal, 52.7%; in the experiment on TK-10 renal, -60.4% (active); in the experiment with ACHN renal, 65.7%; in the experiment on CAKI-1 renal it was 35.4%; in the experiment on A498 renal it was 29.3%. In addition, the growth in the experiment with CCRF-CEM leukemia is 57.9%; in the experiment on MOLT-4 leukemia, 48.6%.

For `CCOC(=O)CC1CSC(N/N=C/c2ccc(-n3cccn3)cc2)=N1` (centres undefined), the growth in the experiment with HCT-15 colon was 104%; with HT29 colon, 99.3%; in the experiment on SNB-75 CNS it was 101%; with SNB-19 CNS it was 98.9%; with U251 CNS, 96.9%; in the experiment on PC-3 prostate, 99.6%. Besides, the growth was 98.1% in the experiment on SK-MEL-5 melanoma; 92.5% in the experiment on UACC-62 melanoma; 97.4% in the experiment with LOX IMVI melanoma; 111% in the experiment on SK-MEL-28 melanoma; 113% in the experiment on SK-MEL-2 melanoma; 108% in the experiment with EKVX NSCLC. For the same compound, the growth is 100% with SN12C renal; 90.9% with UO-31 renal; 108% with TK-10 renal; 109% with ACHN renal; 102% in the experiment with CAKI-1 renal; 97.8% in the experiment on A498 renal. The growth is 94.1% in the experiment with CCRF-CEM leukemia and 97.3% with MOLT-4 leukemia.

For the compound `CCCCCN1C=C/C(=C\C(=O)N(C)c2ccc(Oc3ccccc3)cc2)c2ccccc21`, the growth was 98.4% with HCT-15 colon; 53.6% in the experiment with HT29 colon; 104% in the experiment with SNB-75 CNS; 88.2% in the experiment on SNB-19 CNS; 80.1% in the experiment with U251 CNS; 77.6% with PC-3 prostate. For the same compound, the growth is 62.6% with SK-MEL-5 melanoma; 76.9% in the experiment on UACC-62 melanoma; 86.6% in the experiment on LOX IMVI melanoma; 102% in the experiment with SK-MEL-28 melanoma; 98% in the experiment with SK-MEL-2 melanoma; 56.6% in the experiment on EKVX NSCLC. For the same compound, the growth in the experiment with SN12C renal was 87.5%; with UO-31 renal, 85.3%; with TK-10 renal, 92.1%; in the experiment with ACHN renal, 102%; in the experiment with CAKI-1 renal it was 93.1%; in the experiment on CCRF-CEM leukemia, 75.4%. In addition, the growth in the experiment with MOLT-4 leukemia is 70.8%.

For the compound `COc1ccc(-c2cnc3c(-c4cccc5cnccc45)cnn3c2)cc1`, the growth with HCT-15 colon is 64.5%; in the experiment with HT29 colon it was 41.3%; in the experiment on SNB-75 CNS, 42%; in the experiment with SNB-19 CNS it was 47.2%; with U251 CNS, 56.3%; with PC-3 prostate it was 50.6%. Moreover, the growth is 56.5% with SK-MEL-5 melanoma; 59.3% with UACC-62 melanoma; 80% in the experiment with LOX IMVI melanoma; 60.5% in the experiment on SK-MEL-28 melanoma; 75.5% in the experiment with SK-MEL-2 melanoma; 96.1% in the experiment with EKVX NSCLC. In addition, the growth in the experiment on SN12C renal is 58.8%; in the experiment on UO-31 renal, 52.1%; in the experiment with TK-10 renal it was 65.8%; in the experiment on ACHN renal it was -1.14% (active); with CAKI-1 renal it was 61.4%; in the experiment with CCRF-CEM leukemia, 59.2%.

In the case of `COc1ccc(C(=O)NNc2nc(Cl)nc(N3CCN(C(c4ccccc4)c4ccccc4)CC3)n2)cc1`, the growth was -37% (active) in the experiment on HCT-15 colon; -57.3% (active) with HT29 colon; 61.5% with SNB-75 CNS; 45.4% with SNB-19 CNS; 71.4% in the experiment with U251 CNS; -13.3% (active) in the experiment with PC-3 prostate. Moreover, the growth in the experiment with SK-MEL-5 melanoma is 90.7%; in the experiment on UACC-62 melanoma it was 33.1%; in the experiment with LOX IMVI melanoma, -64.3% (active); with SK-MEL-28 melanoma, 53.9%; in the experiment on SK-MEL-2 melanoma, 48.8%; in the experiment on EKVX NSCLC, 82.4%. Also, the growth was 21.1% with SN12C renal; 87% with UO-31 renal; 95% with TK-10 renal; 22.8% with ACHN renal; 21.2% in the experiment on CAKI-1 renal; -8.69% (active) in the experiment on CCRF-CEM leukemia. The growth with MOLT-4 leukemia is -39.2% (active).

With `CC(=O)O[C@@H]1C2CCC3C(CC[C@@]4(C)C3CC[C@@H]4C(C)N(C)C)[C@@]2(C)CC[C@@H]1NC(=O)C=C(C)C` (some centres undefined), the growth in the experiment on HCT-15 colon was -58.1% (active); in the experiment with HT29 colon it was -39.5% (active); in the experiment on SNB-75 CNS, 12%; with SNB-19 CNS, 65.6%; in the experiment on U251 CNS, 14.9%; in the experiment with PC-3 prostate, 10.5%. The growth in the experiment on SK-MEL-5 melanoma is -93.1% (active); in the experiment on UACC-62 melanoma, -49.9% (active); in the experiment with LOX IMVI melanoma, -43.5% (active); with SK-MEL-28 melanoma, -91.7% (active); in the experiment on SK-MEL-2 melanoma it was 31.9%; in the experiment on EKVX NSCLC it was 30.8%. For the same compound, the growth in the experiment on SN12C renal is 32.7%; in the experiment with UO-31 renal, 6.19% (active); in the experiment on TK-10 renal, 47.2%; with ACHN renal it was 25.4%; in the experiment with CAKI-1 renal it was -6.25% (active); in the experiment with A498 renal, 60.6%. Also, the figures for the growth in the experiment with CCRF-CEM leukemia and in the experiment with MOLT-4 leukemia were -12% (active) and -50.6% (active), respectively.

As to `Cc1nc2sccn2c1-c1cn2ccsc2n1`, the growth in the experiment on HCT-15 colon was 70.3%; in the experiment on HT29 colon, 99.3%; with SNB-75 CNS, 84.8%; with SNB-19 CNS it was 93.1%; in the experiment with U251 CNS, 90.8%; in the experiment on PC-3 prostate it was 94.6%. Also, the growth in the experiment on SK-MEL-5 melanoma is 65.6%; in the experiment with UACC-62 melanoma, 83.4%; in the experiment with LOX IMVI melanoma it was 98.4%; with SK-MEL-28 melanoma, 104%; with SK-MEL-2 melanoma it was 98%; in the experiment on EKVX NSCLC, 80.5%. In addition, the growth with SN12C renal was 93.6%; with UO-31 renal, 89.7%; in the experiment on TK-10 renal it was 103%; in the experiment with ACHN renal, 99.3%; in the experiment on CAKI-1 renal it was 53.1%; in the experiment on CCRF-CEM leukemia it was 96.3%.

Consider `N#C/C(=C\c1ccc(C(F)(F)F)cc1)c1cc2ccccc2[nH]1`, for which the growth in the experiment with HCT-15 colon was 92.5%; in the experiment with HT29 colon, 99.7%; with SNB-75 CNS it was 89%; in the experiment on SNB-19 CNS, 102%; with U251 CNS, 105%; with PC-3 prostate, 93.9%. Also, the growth in the experiment with SK-MEL-5 melanoma is 95.6%; with UACC-62 melanoma it was 95.1%; in the experiment with LOX IMVI melanoma, 99.7%; in the experiment on SK-MEL-28 melanoma, 102%; with SK-MEL-2 melanoma, 96.1%; in the experiment with EKVX NSCLC it was 97.6%. Also, the growth is 99.2% with SN12C renal; 92.9% in the experiment on UO-31 renal; 140% in the experiment with TK-10 renal; 104% in the experiment with ACHN renal; 83.6% in the experiment on CAKI-1 renal; 90.3% in the experiment with A498 renal. Besides, the growth in the experiment on CCRF-CEM leukemia was 98.1%; in the experiment on MOLT-4 leukemia, 91.5%.
